High-throughput results from PubChem.
ALOX12 inh: Primary qHTS assay for inhibitors of human arachidonate 12S-lipoxygenase (ALOX12): Round 2 | Potency, µM (doses to about 108 µM), for inactives: top-dose activity change, negative = inhibition, hits mostly inhibitors | purified 12hLO, xylenol orange hydroperoxide absorbance | Polyunsaturated fatty acid lipoxygenase ALOX12 (Homo sapiens), P18054 | AID 1671190, 2021 | hit rate 1.1% among 580,000; also: potency is read from the fitted curve at half-maximal effect
Target sequence (P18054 whole entry, looked up): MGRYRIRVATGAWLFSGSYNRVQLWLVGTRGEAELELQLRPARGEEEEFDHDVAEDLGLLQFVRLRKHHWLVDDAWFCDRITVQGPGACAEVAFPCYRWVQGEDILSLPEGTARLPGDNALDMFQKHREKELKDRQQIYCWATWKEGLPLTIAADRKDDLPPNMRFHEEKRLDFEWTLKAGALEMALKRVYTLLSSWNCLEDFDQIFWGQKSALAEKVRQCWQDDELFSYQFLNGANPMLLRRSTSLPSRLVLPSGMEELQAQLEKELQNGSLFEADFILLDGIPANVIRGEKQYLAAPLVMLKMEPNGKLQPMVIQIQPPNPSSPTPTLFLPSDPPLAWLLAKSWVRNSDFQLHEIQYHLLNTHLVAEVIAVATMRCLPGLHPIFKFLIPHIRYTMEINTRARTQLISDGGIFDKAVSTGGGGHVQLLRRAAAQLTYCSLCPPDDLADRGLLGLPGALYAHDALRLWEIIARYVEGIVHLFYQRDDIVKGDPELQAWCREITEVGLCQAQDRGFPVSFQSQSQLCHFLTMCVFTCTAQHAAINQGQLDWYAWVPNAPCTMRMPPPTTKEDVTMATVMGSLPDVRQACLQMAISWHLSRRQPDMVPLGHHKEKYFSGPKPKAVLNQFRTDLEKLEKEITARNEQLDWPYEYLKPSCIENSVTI
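Purified human 12hLO at 150 nM in 25 mM Hepes, 0.01% Triton X-100, pH 7.0, preincubated 15 min at room temperature with compound. Reaction started with 40 uM arachidonic acid, 30 min at room temperature. Hydroperoxide measured by Fe-xylenol orange, 573/405 nm absorbance ratio.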
HT1080 IDH1KD tx: qHTS for induction of synthetic lethality in tumor cells producing 2HG: qHTS for the HT-1080-IDH1KD cell line | HT-1080 IDH1 knockdown viability, ATP luminescence, 48 h | Potency, µM (top dose mostly 46.1 µM), for the others: at the highest dose activity, negative = toxicity, most hits filed as cytotoxic | hit rate 2% among 360,000 | AID 686971, 2013;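 also: potency is read from the fitted curve at half-maximal effect; 0% = DMSO wells and -100% = cell-free medium wells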
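After a 2 h attachment period, IDH1KD HT-1080 cells took pin-transferred compound for 48 h at 37 °C; ATP-based luminescence after 10 min room-temperature reagent incubation reported viability.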
TDP1 cell noCPT: qHTS for Inhibitors of human tyrosyl-DNA phosphodiesterase 1 (TDP1): qHTS in cells in absence of CPT. DT40 Tdp1-/- hTDP1 cells, no CPT, ATP luminescence, 48 h. Potency, µM (top dose mostly 46.2 µM), for inactives: top-dose activity change, negative = growth inhibition, most hits filed as inhibitors. hit rate 15% among 420,000; also: potency is read from the fitted curve at half-maximal effect; nearly all actives have a fitted effect of over 55% in size
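A cellular qHTS used chicken DT40 cells lacking endogenous Tdp1 but carrying stably transfected human TDP1. Compounds were applied without camptothecin, and cell growth kinetics were judged by ATP-dependent luminescence after ≥48 hr.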
IL-1B inflam inh: qHTS for Inhibitors of Inflammasome Signaling: IL-1-beta AlphaLISA Primary Screen. THP-1 LPS/ATP IL-1B secretion, AlphaLISA, 16 h; active compounds read low. activity change, % at 57.5 µM. hit rate 4.7% among 360,000. AID 743279, 2014; in the data active = activity change below about -50%; inconclusive = mostly about -30% to -49%
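THP-1 cells pretreated 1 hr with compounds (up to 57.5 uM final), then stimulated with LPS (250 ng/mL final) plus ATP (1.25 mM final); secreted IL-1B measured by AlphaLISA after 16 hr, decreased signal indicating inhibition.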
TDP1 cell CPT: qHTS for Inhibitors of human tyrosyl-DNA phosphodiesterase 1 (TDP1): qHTS in cells in presence of CPT; chicken DT40 Tdp1-/-;hTDP1 cells + 20 nM CPT, ATP luminescence, 48 h; Potency, µM (doses to about 46.2 µM), for the others: top-dose activity change, negative = growth inhibition, most hits filed as inhibitors; hit rate 12% among 420,000; also: potency is read from the fitted curve at half-maximal effect; nearly all actives have a fitted effect of over 55% in size
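Cell growth measured by CellTiter-Glo luminescence after a minimum 48 h, 37 C compound exposure with 20 nM CPT in Tdp1-knockout DT40 cells stably expressing hTDP1, seeded 400/well; qHTS titration format.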
HT1080NT lethal: qHTS for induction of synthetic lethality in tumor cells producing 2HG: qHTS for the HT-1080-NT fibrosarcoma cell line; HT-1080-NT fibrosarcoma viability, CellTiter-Glo ATP luminescence, 48 h; Potency, µM (top dose mostly 46.1 µM), inactives show at the top dose activity, negative = less viability, hits mostly cytotoxic; hit rate 1.6% among 360,000; AID 686970, 2013;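 also: NT is the 2HG producing partner of a matched IDH1 knockdown line; potency is read from the fitted curve at half-maximal effect; 0% = DMSO-treated cells and -100% = media-only wells without cells; nearly all actives have a fitted effect of over 55% in size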
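Luminescent CellTiter-Glo readout after 48 hours of compound exposure at 37 degrees C defined viability of HT-1080-NT cells. Activity was normalized to DMSO wells and cell-free media wells; concentration-response curves were fitted and assigned curve classes.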
* marks the source's active call; other numbers are inactive results; ? = inconclusive; / = no result given. The sample as a whole holds a higher share of hits than the screen did. Unless noted, calls follow the shape of the dose curve; as a rule, active = well fitted curve in the direction sought with a large enough effect; inconclusive = small, poorly fitted or top-dose-only effect, or another doubt; inactive = no such curve, though single readings can be large; an effect the other way counts as inactive or inconclusive. Unless noted, % is scaled to controls: 0 for no effect and ±100 for the full control effect.

SMILES	ALOX12 inh	HT1080 IDH1KD tx	TDP1 cell noCPT	IL-1B inflam inh	TDP1 cell CPT	HT1080NT lethal
Cn1cc(C(=O)NCCNS(=O)(=O)c2ccccc2)c2ccccc21	18%	/	/	/	/	/
C[C@H]1CN([C@@H](C)CO)C(=O)CCCn2nncc2CO[C@H]1CN(C)S(=O)(=O)c1ccc(Oc2ccccc2)cc1	6%	-4%	12µM*	20	18µM*	2%
CC(C)C[C@@H]1NC(=O)[C@H](Cc2ccccc2)N(C)C(=O)[C@H](C)NC(=O)c2ccccc2NC(=O)[C@H](Cc2ccc(O)cc2)N(C)C1=O	14%	-12%	15µM*	-5	16µM*	-20%
CCn1nc(C)c(C(=O)Nc2cc(Oc3cc(C)cc(C)c3)cc([N+](=O)[O-])c2)c1C	-12%	?	21µM*	7	?	?
CCOC(=O)C1CCN(c2nc(C)nc3c2oc2ccccc23)CC1	?	-11%	23µM*	4	23µM*	3%
CCOc1ccc(/C=C/C2=CC(C)(C)NC(=S)N2)cc1	40µM*	?	?	0	15µM*	-8%
CN(CC(=O)Nc1ccc(Cl)c(C(F)(F)F)c1)C(=O)c1cccc2cccnc12	31%	-4%	23µM*	-26	?	0%
COc1ccccc1-c1cc(C(F)(F)F)nc(S(=O)(=O)CCCC(=O)O)n1	18%	8.9µM*	?	-87*	14µM*	11µM*
COc1ccccc1N1CCN(S(=O)(=O)c2ccc(NC(C)=O)cc2)CC1	13%	-4%	-27%	1	-1%	-3%
O=C(CCc1nc(C2CCCN2C(=O)C2CC2)no1)NCCC1=CCCCC1 (stereo unspecified)	47%	/	/	/	/	/
Cc1cc(NCCCO)n2nc(-c3cccs3)cc2n1	5%	-2%	3%	/	27%	3%
Cc1ccc(/C(O)=C2\C(=O)C(=O)N(C)C2c2ccc(Br)cc2)cc1 (stereo unspecified)	?	7%	-5%	34	7%	4%
COC(=O)[C@]1(S(=O)(=O)c2ccccc2)CC(=O)N(Cc2ccccc2)[C@@H]1c1ccccc1	-54%	/	/	/	/	/
O=C1/C(=C/c2ccccn2)COc2ccccc21	-4%	-14%	4.6µM*	9	2.1µM*	-21%
C=CCN1CCN(C(=O)CCC[C@@H]2[C@H]3CCCN4CCC[C@@H](CN2Cc2cccnc2)[C@@H]34)CC1	70%	/	/	/	/	/
COc1ccc(-c2cnnc(N/N=C/c3c(C)nn(-c4ccccc4)c3Cl)n2)cc1	25%	?	5.2µM*	-3	3.7µM*	10%
Cc1ccc(CN2CCN(C(=O)CCC(=O)Nc3nnc(C(C)C)s3)CC2)c(C)c1	-7%	-16%	?	-86*	?	-22%
CC1CCCCN1Cc1c(O)ccc2c(=O)c(-c3ccccc3)coc12 (stereo unspecified)	1%	5%	10µM*	28	8.2µM*	1%
O=C(NN=c1c(=O)c2ccccc2c1=O)c1ccccc1	5%	0%	18µM*	?	18µM*	12%
O=C(Nc1ccc(C(=O)OCc2cc(=O)n3nc(C4CC4)sc3n2)cc1)c1cccc(Cl)c1	-5%	/	-4%	/	-1%	/
O=C1c2cccc3c([N+](=O)[O-])c(O)cc(c23)C(=O)N1Nc1ccccc1	-22%	-12%	?	?	?	-17%
CCn1c(C)c(C(C)=O)c(N2CCN(c3ccccc3)CC2)nc1=S	?	14%	-9%	19	-12%	15%
O=C(NC1CCCCC1)N(CCO)Cc1cc2cc3c(cc2[nH]c1=O)OCCO3	0%	2%	?	7	?	11%
Brc1ccc(/C=N/Nc2nncc(-c3ccccc3)n2)o1	0%	/	/	/	/	/
O=C1c2ccccc2C(=O)N1CCCCN(C(=O)c1cccc([N+](=O)[O-])c1)c1ccc(Cl)cc1	-14%	-13%	16µM*	-8	21µM*	-1%
